Source: PubChem
ERa coact pot: ER-alpha (human) coactivator binding potentiation; P03372; TR-FRET ERalpha-LBD/SRC-Cy5 coactivator binding, 2 h; 100 = basal binding, no effect; coactivator binding (% of control), % at 25.6 µM; 86,000 tested, 1.3% active; AID 639; in the data active = activity above about 200%;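 note: binding measured in presence of low estradiol as agonist stimulus; 0% = peptide alone without receptor and 100% = receptor with peptide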
MRP1 act: MRP-1 activation | AID 799 | viability increase, % at 10 µM | 140,000 tested, 0.61% active | H69AR cells + doxorubicin, viability rescue, CellTiter-Glo;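 active = viability gain under doxorubicin at or above a set limit, the compound median plus 3 SD, cut at about 4.7% in these data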;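 note: MRP-1 overexpressing cells given doxorubicin 25 µM after compound pretreatment; 18-22 h compound pretreatment then 72 h with doxorubicin before readout; 0% = doxorubicin-only wells and 100% = vehicle-treated cells without doxorubicin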
MRP reversal: MRP-mediated drug resistance reversal. H69AR cells + 2 uM doxorubicin, CellTiter-Glo, 72 h. differential viability (reversal), % at 10 µM. 85,000 tested, 0.04% active. AID 602;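 active = viability drop by adding the cancer drug above about 55%, with treated viability meeting a 40% cutoff, limit read from the data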;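 note: viability without doxorubicin minus viability with 2 µM doxorubicin for each compound; larger differential means the compound sensitizes cells more to doxorubicin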
ERb SRC1 inh: blocks coactivator binding to human estrogen receptor beta; Q92731; TR-FRET ER-beta LBD / SRC1-Cy5 peptide binding; receptor agonist-loaded with 1 µM estradiol; inhibition, % at 25.6 µM; 86,000 tested, 1.3% active;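 active = compounds whose percent inhibition of the receptor-coactivator binding signal exceeds about 50% in the single-dose screen, limit read from the data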;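 note: 0% = receptor plus peptide wells without compound and 100% = peptide-only wells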
Target sequence (Q92731 whole entry, looked up, the tested form may be a part): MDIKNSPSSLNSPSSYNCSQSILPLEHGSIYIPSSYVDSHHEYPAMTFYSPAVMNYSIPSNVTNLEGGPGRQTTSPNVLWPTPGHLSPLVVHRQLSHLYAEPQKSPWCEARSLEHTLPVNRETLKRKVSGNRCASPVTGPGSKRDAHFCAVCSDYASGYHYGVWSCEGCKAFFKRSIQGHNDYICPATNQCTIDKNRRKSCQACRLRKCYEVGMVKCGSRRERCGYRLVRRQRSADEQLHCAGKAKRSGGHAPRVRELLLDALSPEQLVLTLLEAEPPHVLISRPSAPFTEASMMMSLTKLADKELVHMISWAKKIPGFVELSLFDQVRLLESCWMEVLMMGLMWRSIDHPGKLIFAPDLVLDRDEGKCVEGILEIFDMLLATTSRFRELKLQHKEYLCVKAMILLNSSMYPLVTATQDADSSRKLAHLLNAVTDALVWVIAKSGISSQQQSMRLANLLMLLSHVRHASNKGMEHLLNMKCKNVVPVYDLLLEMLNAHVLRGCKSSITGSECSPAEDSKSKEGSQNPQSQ
ERa SRC1 inh: ER-alpha (human) coactivator binding inhibition | AID 629 | inhibition, % at 25.6 µM | 86,000 tested, 1.7% active | TR-FRET ER-alpha LBD / SRC-1 peptide, estradiol-bound | P03372; in the data active = inhibition above about 50%;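 note: 0% = receptor plus peptide control and 100% = peptide only without receptor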
Active calls of the source: *; nt = no result shown; [ ] = dose if it differs, or a comment. Most compounds without a hit are left out; they make up all but 2.7% or so of the library.

SMILES | ERa coact pot | MRP1 act | MRP reversal | ERb SRC1 inh | ERa SRC1 inh
c1ccc(-n2nnnc2-n2cnc3ccccc32)cc1 | 113 | -1 | -8 | -4 | -9
Cc1nc2ccc(-c3nc4cc(N)ccc4o3)cc2[nH]1 | 72 | -1 | -19 | 15 | 11
Cn1c(=O)c2c(nc(Oc3ccc4c(c3)OCO4)n2Cc2ccc(Br)cc2)n(C)c1=O | 103 | nt | -6 | 52* | 2
Cc1ccc(-n2nnnc2SCC(=O)Nc2ccc3c(c2)COC3=O)cc1C | 150 | -5 | -9 | 48 | 73*
COc1cccc(Cn2nnc(C(=O)Nc3cc(C)ccc3OC)c2N)c1 | 103 | -1 | 7 | -4 | 6
Cc1ccc(NC(=O)CSCC(=O)N2c3ccccc3CCc3ccccc32)cc1 | nt | -3 | nt | nt | nt
COc1nc(Nc2nc3ccccc3c(=O)[nH]2)nc2ccc(C)cc12 | 147 | nt | 0 | 53*[fluorescence artefact?] | 74*[fluorescence artefact?]
Cc1ccc(CN2CCN(CC3CC4C=CC3C4)CC2)cc1 (centres undefined) | 112 | -2 | 6 | -3 | -4
Cc1ccc(SCc2ccc(C(=O)NCc3ccncc3)cc2)cc1 | nt | 2 | nt | nt | nt
Cc1nc2cc(-c3cccc(Cl)c3)nn2c(N2CCN(C(=O)c3ccco3)CC2)c1C | 107 | nt | -8 | 6 | 12
O=C(Cn1cnc2sc(-c3ccccc3)cc2c1=O)NCCc1ccccc1 | 213*[fluorescence artefact?] | -3 | -20 | 37 | 43
CCC1=NN(C(=O)c2ccc(C)cc2)C(O)(c2ccc(Br)cc2)C1 (centres undefined) | nt | 4.9* | nt | nt | nt
OC(CN1CCN(c2ccccc2)CC1)Cn1c2ccccc2c2ccccc21 (centres undefined) | 270*[fluorescence artefact?] | -3 | -11 | 0 | -1
Cc1nnc(NC(=O)c2ccco2)s1 | 89 | 5.6* | 0 | -8 | -3
CCOc1ccc(C(=O)CC(=O)C(=O)NCCc2ccc(OC)c(OC)c2)cc1 | nt | -3 | nt | nt | nt
O=C(O)c1ccc(N2CCCCC2)cc1 | 86 | -1 | -17 | 9 | -5
CCOC(=O)c1c(C)[nH]c(C)c1C(=O)COc1ccc(NC(=O)c2ccco2)cc1 | 47 | -4 | 6 | 54*[fluorescence artefact?] | 45
CCOC(=O)c1c(NC(=O)CSc2nc3ccccc3s2)sc(C)c1C | nt | -2 | nt | nt | nt
O=C(CCC(=O)N1CCN(S(=O)(=O)c2ccc(Cl)cc2)CC1)Nc1cccc(Br)c1 | nt | 0 | nt | nt | nt
Cc1ccc(NC(=O)CSCCc2ccccn2)nc1 | 112 | -1 | 5 | 1 | -5
CCOc1ccc(NC(=O)N2CCC(n3c(=O)[nH]c4ccccc43)CC2)cc1 | 122 | 5.6* | -16 | -4 | -10
CCOC(=O)c1cc(CC)sc1NC(=O)c1ccc2c(c1)OCCO2 | 466*[fluorescence artefact?] | 2 | -1 | 30 | 26
Cc1ccc(-c2noc(CCC(=O)NCC3CCCO3)n2)cc1 (centres undefined) | 93 | -2 | 10 | -20 | -3
c1ccc(-c2nc(C3CCCCC3)no2)cc1 | 99 | 0 | 3 | 68* | -9
O=C(NCc1ccco1)c1ccc(=O)[nH]n1 | 53 | -1 | -26 | 67*[fluorescence artefact?] | 45
SMILES | ERa coact pot | MRP1 act | MRP reversal | ERb SRC1 inh | ERa SRC1 inh
O=C1C=CC(=O)N1c1ccc(OC(F)F)cc1 | nt | -1 | nt | nt | nt
CC(CCc1ccccc1)NC(=O)c1nnc(Cc2ccc(Cl)cc2)o1 (centres undefined) | 117 | 9.9* | -10 | 3 | -3
COc1cc(/C=N/NC(=O)C23CC4CC(CC(C4)C2)C3)cc(Br)c1O | nt | 14* | nt | nt | nt
O=C(c1cn(-c2ccccc2)nc1-c1ccncc1)n1nnc2ccccc21 | 216* | nt | -9 | 26 | 33
CCOC(=O)c1c(NC(=O)CSc2nnc(-c3ccco3)o2)sc(C(C)=O)c1C | 156 | -4 | -3 | -3 | 10
CCCOc1ccc(OCCN2CCCC(C)C2)cc1 (centres undefined) | nt | -2 | nt | nt | nt
CCN(CC)CCN(Cc1cc2cc(C)cc(C)c2[nH]c1=O)C(=S)NCc1ccco1 | nt | 23* | nt | nt | nt
Cc1ccc(OCCn2cnc3ccccc3c2=O)c([N+](=O)[O-])c1 | nt | -3 | nt | nt | nt
CCSc1nc2ccccc2n1C(=O)Oc1ccccc1 | 497*[fluorescence artefact?] | -3 | -1 | 4 | -45
CCN=C1SC(C(=O)Nc2ccccc2)CC(=O)N1CC (centres undefined) | 109 | 0 | 3 | 24 | -6
O=C(COC(=O)c1cn(-c2ccccc2)nc1-c1cccs1)NC1CC1 | 202* | -1 | -5 | 10 | 7
Cn1c(CCNC(=O)c2ccc(Cl)cc2)n[nH]c1=S | nt | 1 | nt | nt | nt
O=C(COc1ncnc2scc(-c3ccc(F)cc3)c12)NCc1ccco1 | 93 | -2 | -18 | 2 | -1
NC(=S)N/N=C/c1ccccc1OCCSc1ccc(Cl)cc1 | nt | -4 | nt | nt | nt
CCOC(=O)c1ccc(NC(=O)CCOc2ccccc2)cc1 | 659*[fluorescence artefact?] | 3 | 20 | -3 | -1
Cc1ccc(NC(=O)c2nnn(-c3cc(C)cc(C)c3)c2N)cc1 | 119 | 1 | 9 | -7 | 22
O=C(O)c1cc2nc(-c3ccc(F)cc3)cc(C(F)(F)F)n2n1 | 60 | 1 | 0 | 36 | 25
CC(C)CCn1c(=O)c2ccccc2n2c(CN(C)Cc3ccccc3)nnc12 | 87 | -4 | 62* | 0 | 1
O=C(Cn1nnc(-c2ccccc2NC(=O)c2cccs2)n1)Nc1ccccc1 | 200*[fluorescence artefact?] | -4 | -2 | 57*[fluorescence artefact?] | 65*[fluorescence artefact?]
O=C(NCC1OCCc2ccccc21)c1ccc(NC(=O)c2cccc(Br)c2)cc1 (centres undefined) | nt | -5 | nt | nt | nt
N#Cc1nc(COc2ccccc2F)oc1NCCc1ccccc1 | 124 | 0 | -2 | -5 | -2
O=c1oc2ccccc2cc1N1CCOCC1 | nt | 0 | nt | nt | nt
COc1ccc(Cl)cc1NC(=S)NCCSc1ccc(C)cc1 | nt | -3 | nt | nt | nt
Cc1cc(N/N=C/c2ccc(O)cc2O)nc(-n2nc(C)cc2C)n1 | nt | 5.3* | nt | nt | nt
O=C(CC1SC(=O)N(Cc2ccccc2)C1=O)Nc1nccs1 (centres undefined) | nt | 12* | nt | nt | nt
SMILES | ERa coact pot | MRP1 act | MRP reversal | ERb SRC1 inh | ERa SRC1 inh
CCOP(=O)(OCC)C(NC(=O)Nc1ccc(Cl)cc1)C(=O)N(CC)CC (centres undefined) | nt | 8.9* | nt | nt | nt
COCCCn1c2nc3ccccc3nc2c2c(=O)n(Cc3ccccc3Cl)cnc21 | 257* | nt | 1 | 12 | 9
Cc1nnc(SCCn2c(N3CCN(c4ccccc4)CC3)nc3c2c(=O)n(C)c(=O)n3C)s1 | 114 | nt | 0 | -9 | 0
O=C(NCc1ccc(Cl)cc1)C(=O)NCC1OCCN1S(=O)(=O)c1cccs1 (centres undefined) | nt | 4 | nt | nt | nt
COc1ccc(Br)cc1/C(C)=N/NC1=NCCN1 | 97 | -2 | -25 | -4 | 32
CCOC(=O)c1ccc(NC(=O)COc2ccc(-n3cnnn3)cc2)cc1 | 14 | -1 | 11 | 82*[fluorescence artefact?] | 91*[fluorescence artefact?]
CN(N=Nc1ccc([N+](=O)[O-])cc1)c1ccccc1 | nt | 2 | nt | nt | nt
